Assay outcomes as filed in PubChem.
This excerpt belongs to a sample that is enriched for hits.
TbREL1 inh – TbREL1 inhibition, primary screen; TbREL1 RNA ligation, FRET fluorescence; actives 0.49% (n = 89,000); P86926; inhibition, % at 9.66 µM;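 active = inhibition above the mean inhibition across all screened compounds plus 3 SD, cut at about 11% in these data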
Target sequence (P86926 whole entry, looked up): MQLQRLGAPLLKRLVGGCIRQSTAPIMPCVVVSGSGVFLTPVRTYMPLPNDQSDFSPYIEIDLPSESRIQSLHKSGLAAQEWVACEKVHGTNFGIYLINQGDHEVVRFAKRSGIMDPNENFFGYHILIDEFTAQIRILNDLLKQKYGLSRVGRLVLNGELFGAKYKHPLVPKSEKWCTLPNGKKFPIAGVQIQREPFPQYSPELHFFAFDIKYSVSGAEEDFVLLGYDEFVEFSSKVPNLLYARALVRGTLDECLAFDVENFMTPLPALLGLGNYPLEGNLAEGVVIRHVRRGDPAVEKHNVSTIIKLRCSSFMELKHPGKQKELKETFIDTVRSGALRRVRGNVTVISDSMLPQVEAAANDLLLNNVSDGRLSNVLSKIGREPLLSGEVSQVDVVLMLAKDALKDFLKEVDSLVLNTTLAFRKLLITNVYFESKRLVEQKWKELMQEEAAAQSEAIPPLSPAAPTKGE
TbREL1 confirm – TbREL1 inhibition, confirmation; shares compounds with TbREL1 inh; TbREL1 RNA ligation, FRET fluorescence; inhibition, % at 9.66 µM; actives 37% (n = 390); AID 1117282;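 active = mean inhibition across replicates above a set limit taken from the earlier primary screen, cut at about 11% in these data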
Hits are given with their value.

`Cc1cccn2c(NCC3CCCO3)c(C(C)C)nc12` (stereo not given) gave TbREL1 inh inactive.
For CN1CCN(c2ccc(NC(=O)C(C)(C)C)cc2)CC1 the results were TbREL1 inh inactive.
For Cc1cc(/C=C2/C(=O)NC(=O)N(c3ccccc3)C2=O)c(C)n1-c1ccc(F)cc1 the results were TbREL1 inh inactive.
`C[n+]1c(-c2ccccc2)cc(CCCCc2cc(-c3ccccc3)[n+](C)c(-c3ccccc3)c2)cc1-c1ccccc1` gave TbREL1 inh 13.
O=C(CNCc1c(F)cccc1F)N1CCC2(CC1)OCCO2 was read as TbREL1 inh inactive.
For Cc1ccsc1C(=O)C1CCCN(Cc2cccn2-c2ccccn2)C1 (stereo not given) the results were TbREL1 inh inactive.
`C[C@@H]1COc2cc(N3CCN(C)CC3)ccc2S(=O)(=O)N1` gave TbREL1 inh inactive.
COC(=O)C1=C(c2cccc(OC)c2OC)C[C@@H]2CC[C@H]1N2C(=O)NCc1ccc(C(F)(F)F)cc1 was read as TbREL1 inh inactive.
For CCCCNC(=O)c1c(N)n(CCCOC)c2nc3ccccc3nc12 the results were TbREL1 inh 12 and TbREL1 confirm 34.
CCCNC(=O)N1[C@H]2CC[C@@H]1C(C(=O)OC)=C(c1ccc(OC(F)(F)F)cc1)C2 was read as TbREL1 inh inactive.
Screening C[C@H](NC(=O)OCc1ccccc1)C(=O)NC(Cc1ccccc1)P(=O)(Oc1ccccc1)Oc1ccccc1 (stereo not given in full) returned TbREL1 inh inactive.
Screening Nc1ccnn1C1CCNCC1 returned TbREL1 inh 23 and TbREL1 confirm inactive.
For COC(=O)C1=C(c2ccc3ccccc3c2)C[C@@H]2CC[C@H]1N2C(=O)NCc1ccco1 the results were TbREL1 inh inactive.
Screening [O-]c1ccccc1-[n+]1c(-c2ccccc2)cc(-c2ccccc2)cc1-c1ccccc1 returned TbREL1 inh inactive.
For CC(NC(=O)OC1CC2CCC1(C)C2(C)C)P(=O)(Oc1ccccc1)Oc1ccccc1 (stereo not given) the results were TbREL1 inh inactive.
`Cc1nc2c(=O)n(C)c(=O)nc-2n(C)n1` gave TbREL1 inh 64 and TbREL1 confirm 89.
`Nc1c(C(=O)NC2CCCC2)c2nc3ccccc3nc2n1CC1CCCO1` (stereo not given) gave TbREL1 inh 27 and TbREL1 confirm 12.
Screening CCC(C)NC(=O)c1c(N)n(CC2CCCO2)c2nc3ccccc3nc12 (stereo not given) returned TbREL1 inh 37 and TbREL1 confirm 29.
Screening CCC(C)NC(=O)c1c(N)n(CCCOC)c2nc3ccccc3nc12 (stereo not given) returned TbREL1 inh 44 and TbREL1 confirm 36.
Screening C=CCn1c(O)c(/C(C)=N/N2CCN(C)CC2)c(=O)[nH]c1=O returned TbREL1 inh inactive.
Screening COCCNC(=O)Cn1cc(C(=O)c2ccccc2F)c2ccccc21 returned TbREL1 inh inactive.
Screening Cc1cc(O)c2c(c1)C(=O)[C@@]13C(=C2O)C(=O)[C@H]2C(O)[C@@H]1[C@H]1C(O)[C@@H]3C(=O)C3=C(O)c4c(O)cc(C)cc4C(=O)[C@@]312 (stereo not given in full) returned TbREL1 inh 32 and TbREL1 confirm 63.
Cc1cc(N2CCNC[C@H]2C)ccc1N1CCN[C@@H](C)C1 was read as TbREL1 inh inactive.
Screening Clc1cccc(N2Cc3cc(N4CCOCC4)ccc3-n3nncc3C2)c1 returned TbREL1 inh inactive.
For COC(=O)C1=C(c2ccc(OC(F)(F)F)cc2)C[C@@H]2CC[C@H]1N2C(=O)NCCOc1ccccc1Cl the results were TbREL1 inh inactive.
`O=C(NC(CCC(O)CO)P(=O)(Oc1ccccc1)Oc1ccccc1)OCc1ccccc1` (stereo not given) gave TbREL1 inh inactive.
CC(c1ccccc1)[n+]1ccccc1 (stereo not given) was read as TbREL1 inh inactive.
Screening COc1ccc(/C=N/N=C(/N)N[N+](=O)[O-])c(OC)c1 returned TbREL1 inh inactive.
Screening CC(C)(C)C(=O)N1Cc2cc(N3CCCCC3)ccc2-n2nncc2C1 returned TbREL1 inh inactive.
For Cc1ncoc1C(=O)NCC1=C(c2ccc(S(C)(=O)=O)cc2)C[C@@H]2CC[C@H]1N2CCOc1ccccc1 the results were TbREL1 inh inactive.
CC(C)CCP(=O)(O)O was read as TbREL1 inh inactive.
`CCOC(=O)[C@]12Cc3ccccc3[C@H]1N(Cc1ccccc1)C(=O)c1cc(F)c(F)cc12` gave TbREL1 inh inactive.
c1ccc(Cc2cnc(N3CCNCC3)nc2)cc1 was read as TbREL1 inh inactive.
`C=CCCC(NC(=O)OCc1ccccc1)P(=O)(Oc1ccccc1)Oc1ccccc1` (stereo not given) gave TbREL1 inh inactive.
For Cc1cccc(C(C)c2cnc[nH]2)c1C (stereo not given) the results were TbREL1 inh inactive.
For CCCNC(=O)N1[C@H]2CC[C@@H]1C(C(=O)OC)=C(c1ccc(-c3ccccc3)c(F)c1)C2 the results were TbREL1 inh inactive.
COc1ccc(-c2ccc3c(c2)CN(c2cccc(Cl)c2)Cc2cnnn2-3)cc1 was read as TbREL1 inh 15 and TbREL1 confirm inactive.
For COC(=O)[C@@]1(O)c2c(oc3cccc(O)c3c2=O)C=C[C@H]1O the results were TbREL1 inh inactive.
Screening COCCOC(=O)c1c(N)n(Cc2ccc(OC)cc2)c2nc3ccccc3nc12 returned TbREL1 inh inactive.
Cc1cc(N2CCNC[C@H]2C)ccc1N1CC[C@@H](O)C1 was read as TbREL1 inh inactive.
O=C(NC1CN2CCC1CC2)c1cc(-c2ccc(Cl)cc2)nc2ccccc12 (stereo not given) was read as TbREL1 inh inactive.
For CC(=O)N(C1=NCCCS1)c1ccccc1Cl the results were TbREL1 inh inactive.
For CC(NC(=O)OCc1ccccc1)[P+](=O)O (stereo not given) the results were TbREL1 inh inactive.
Screening CC(C)(C)Cc1nnc(NC(=O)COc2ccc(Cl)cc2Cl)o1 returned TbREL1 inh inactive.
Screening CCC(C)OC(=O)c1c(N)n(Cc2cccs2)c2nc3ccccc3nc12 (stereo not given) returned TbREL1 inh inactive.
